Reference: PubChem BioAssay (NCATS)
Results filed as inconclusive are left out. A call without a number means that no potency is given here. Active and inactive are the calls of the source. Unless noted, calls come from the whole dose curve; as a rule, active = well fitted curve in the direction sought with a large enough effect; inconclusive = small, poorly fitted or top-dose-only effect, or another doubt; inactive = no such curve, though single readings can be large; an effect the other way counts as inactive or inconclusive.

Tests used:
[1] = molecular target: Thioredoxin reductase 1, cytoplasmic (Rattus norvegicus) (UniProt O89049); experiment: qHTS Assay for Inhibitors of Mammalian Selenoprotein Thioredoxin Reductase 1 (TrxR1) (AID 488773); settings: Potency: inhibition;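 note: drop in NADPH fluorescence over an 8 min run after selenite addition; series mostly up to about 57 µM; nearly all actives have a fitted effect of over 40% in size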
Summary of the method: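 Inhibition is scored from the loss of NADPH fluorescence between first and last reads of an 8-min kinetic run. Selenite (400 uM) was the substrate, added after 15 min compound preincubation at room temperature.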

[2] = molecular target: M-phase phosphoprotein 8 (Homo sapiens) (UniProt Q99549); experiment: qHTS Validation Assay for Inhibitors for MPP8 Chromodomain Interactions with Methylated Histone Tails (AID 488949); note: nearly all actives have a fitted effect of over 55% in size; note: potency is the fitted concentration of half-maximal effect
Summary of the method: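 50 nM MPP8 + 50 nM b-H3K9me3 peptide, PBS pH 7.4/0.01% Tween-20, 30 min RT; + cpd 30 min RT; + AlphaScreen donor/Ni-chelate acceptor beads 10 ug/mL final, 30 min dark; luminescence read.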

[3] = molecular target: Chromobox protein homolog 1 (Homo sapiens) (UniProt P83916); experiment: qHTS Validation Assay for Inhibitors of HP1-beta Chromodomain Interactions with Methylated Histone Tails (AID 488953); note: nearly all actives have a fitted effect of over 50% in size; note: potency is the fitted concentration of half-maximal effect
Summary of the method: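 AlphaScreen proximity signal from streptavidin donor and nickel chelate acceptor beads (final 10 ug/mL) after 30 min dark incubation. Compounds had 30 min at room temperature with preformed complex of 50 nM HP1-beta and 50 nM b-H3(1-18)K9me3 in PBS pH 7.4 with 0.01% Tween-20.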

[4] = molecular target: Methanococcus maripaludis chaperonin (MmCpn) (UniProt Q6LX38); experiment: High-Throughput Screening for Modulators of Cytosolic Chaperonin Activity: MmCpn Primary Screen (AID 488978);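 note: 50 nM MmCpn enzyme hydrolysing 30 µM ATP at 37 °C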
Methanococcus maripaludis chaperonin (MmCpn), sequence (Q6LX38 1-543): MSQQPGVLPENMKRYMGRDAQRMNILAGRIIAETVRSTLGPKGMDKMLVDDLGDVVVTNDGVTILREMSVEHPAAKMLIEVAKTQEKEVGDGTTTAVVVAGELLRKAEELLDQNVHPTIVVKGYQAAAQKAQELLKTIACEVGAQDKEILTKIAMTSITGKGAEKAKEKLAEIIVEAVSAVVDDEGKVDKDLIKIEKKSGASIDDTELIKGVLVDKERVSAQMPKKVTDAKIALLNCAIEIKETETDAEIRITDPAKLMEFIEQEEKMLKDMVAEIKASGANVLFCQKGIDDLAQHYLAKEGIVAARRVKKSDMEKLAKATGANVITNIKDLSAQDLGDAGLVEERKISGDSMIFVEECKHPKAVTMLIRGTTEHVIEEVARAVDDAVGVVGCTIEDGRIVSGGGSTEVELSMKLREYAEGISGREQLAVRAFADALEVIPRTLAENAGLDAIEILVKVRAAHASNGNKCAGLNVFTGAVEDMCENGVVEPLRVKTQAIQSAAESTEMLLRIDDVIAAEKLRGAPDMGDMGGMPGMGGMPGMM
Summary of the method: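 Steps: chaperonin 50 nM final; add compound, 5 min RT; start with ATP, 30 uM final; hold 10 min at 37C; add ADP Transcreener HTRF reagent, 5 min; read ex 320, em 590 and 665 nm.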

[5] = molecular target: Thyrotropin receptor (Homo sapiens) (UniProt P16473); experiment: qHTS Assay for Antagonists of the Thyroid Stimulating Hormone Receptor (AID 488980); note: series mostly up to about 58 µM
Thyrotropin receptor (Homo sapiens), sequence (P16473 whole entry, looked up): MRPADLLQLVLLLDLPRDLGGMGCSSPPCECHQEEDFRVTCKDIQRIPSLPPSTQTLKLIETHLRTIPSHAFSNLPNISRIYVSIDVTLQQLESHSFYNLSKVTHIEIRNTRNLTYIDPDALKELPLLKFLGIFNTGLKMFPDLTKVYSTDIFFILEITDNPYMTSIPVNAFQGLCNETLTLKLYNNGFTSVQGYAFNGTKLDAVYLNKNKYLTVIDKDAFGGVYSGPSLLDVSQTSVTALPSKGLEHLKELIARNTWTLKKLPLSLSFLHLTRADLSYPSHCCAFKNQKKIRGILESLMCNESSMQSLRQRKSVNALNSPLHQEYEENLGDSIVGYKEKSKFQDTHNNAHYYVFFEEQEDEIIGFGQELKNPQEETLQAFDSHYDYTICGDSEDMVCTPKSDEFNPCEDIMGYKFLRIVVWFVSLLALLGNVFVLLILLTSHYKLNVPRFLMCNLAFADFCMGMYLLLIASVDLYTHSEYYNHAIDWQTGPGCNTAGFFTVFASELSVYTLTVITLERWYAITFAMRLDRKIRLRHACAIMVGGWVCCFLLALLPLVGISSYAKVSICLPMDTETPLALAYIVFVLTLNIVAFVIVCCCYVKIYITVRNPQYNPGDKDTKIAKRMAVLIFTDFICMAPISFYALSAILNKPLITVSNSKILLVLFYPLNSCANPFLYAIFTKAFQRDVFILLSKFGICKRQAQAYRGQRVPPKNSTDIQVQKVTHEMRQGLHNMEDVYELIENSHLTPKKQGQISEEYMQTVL
Summary of the method: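 Readout is cAMP by HTRF competition between cellular cAMP and cAMP-d2 for a cryptate-labelled antibody. Antagonism was assessed in TSHR-transfected HEK293 cells stimulated with 4 nM TSH (EC80, final) in the presence of RO 20-1724.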

[6] = molecular target: D(1A) dopamine receptor (Homo sapiens) (UniProt P21728); experiment: HTS Assay for Allosteric Agonists of the Human D1 Dopamine Receptor: Primary Screen for Agonists (AID 488981); note: potency is the fitted concentration of half-maximal effect
Summary of the method: (§1)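 Tetracycline-induced HEK293 T-REx cells force-coupled to calcium signalling were incubated overnight at 30 C and dye-loaded at room temperature. Calcium flux over 180 s after compound addition flagged agonists; a further 180 s read after EC20 dopamine flagged potentiators.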

[7] = molecular target: D(1A) dopamine receptor (Homo sapiens) (UniProt P21728); experiment: HTS Assay for Allosteric Agonists of the Human D1 Dopamine Receptor: Primary Screen for Antagonists (AID 488983);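 note: calcium flux response to an EC80 dopamine challenge measured with no-wash dye; nearly all actives have a fitted effect of over 65% in size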
Summary of the method: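 Calcium-flux read-out in inducible HEK293 T-REx cells expressing D1, dye-loaded 30–90 min at room temperature. Kinetic reads: 180 s after compound (agonist phase), then 180 s after an EC80 dopamine challenge.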

[8] = molecular target: ATPase family AAA domain-containing protein 5 (Homo sapiens) (UniProt Q96QE3); experiment: Validation screen for small molecules that inhibit ELG1-dependent DNA repair in human embryonic kidney (HEK293T) cells expressing luciferase-tagged ELG1 (AID 493107);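 note: series mostly up to about 46 µM; inhibitors lower the ELG1-luciferase luminescence signal; nearly all actives have a fitted effect of over 70% in size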
ATPase family AAA domain-containing protein 5 (Homo sapiens), sequence (Q96QE3 whole entry, looked up, the tested form may be a part): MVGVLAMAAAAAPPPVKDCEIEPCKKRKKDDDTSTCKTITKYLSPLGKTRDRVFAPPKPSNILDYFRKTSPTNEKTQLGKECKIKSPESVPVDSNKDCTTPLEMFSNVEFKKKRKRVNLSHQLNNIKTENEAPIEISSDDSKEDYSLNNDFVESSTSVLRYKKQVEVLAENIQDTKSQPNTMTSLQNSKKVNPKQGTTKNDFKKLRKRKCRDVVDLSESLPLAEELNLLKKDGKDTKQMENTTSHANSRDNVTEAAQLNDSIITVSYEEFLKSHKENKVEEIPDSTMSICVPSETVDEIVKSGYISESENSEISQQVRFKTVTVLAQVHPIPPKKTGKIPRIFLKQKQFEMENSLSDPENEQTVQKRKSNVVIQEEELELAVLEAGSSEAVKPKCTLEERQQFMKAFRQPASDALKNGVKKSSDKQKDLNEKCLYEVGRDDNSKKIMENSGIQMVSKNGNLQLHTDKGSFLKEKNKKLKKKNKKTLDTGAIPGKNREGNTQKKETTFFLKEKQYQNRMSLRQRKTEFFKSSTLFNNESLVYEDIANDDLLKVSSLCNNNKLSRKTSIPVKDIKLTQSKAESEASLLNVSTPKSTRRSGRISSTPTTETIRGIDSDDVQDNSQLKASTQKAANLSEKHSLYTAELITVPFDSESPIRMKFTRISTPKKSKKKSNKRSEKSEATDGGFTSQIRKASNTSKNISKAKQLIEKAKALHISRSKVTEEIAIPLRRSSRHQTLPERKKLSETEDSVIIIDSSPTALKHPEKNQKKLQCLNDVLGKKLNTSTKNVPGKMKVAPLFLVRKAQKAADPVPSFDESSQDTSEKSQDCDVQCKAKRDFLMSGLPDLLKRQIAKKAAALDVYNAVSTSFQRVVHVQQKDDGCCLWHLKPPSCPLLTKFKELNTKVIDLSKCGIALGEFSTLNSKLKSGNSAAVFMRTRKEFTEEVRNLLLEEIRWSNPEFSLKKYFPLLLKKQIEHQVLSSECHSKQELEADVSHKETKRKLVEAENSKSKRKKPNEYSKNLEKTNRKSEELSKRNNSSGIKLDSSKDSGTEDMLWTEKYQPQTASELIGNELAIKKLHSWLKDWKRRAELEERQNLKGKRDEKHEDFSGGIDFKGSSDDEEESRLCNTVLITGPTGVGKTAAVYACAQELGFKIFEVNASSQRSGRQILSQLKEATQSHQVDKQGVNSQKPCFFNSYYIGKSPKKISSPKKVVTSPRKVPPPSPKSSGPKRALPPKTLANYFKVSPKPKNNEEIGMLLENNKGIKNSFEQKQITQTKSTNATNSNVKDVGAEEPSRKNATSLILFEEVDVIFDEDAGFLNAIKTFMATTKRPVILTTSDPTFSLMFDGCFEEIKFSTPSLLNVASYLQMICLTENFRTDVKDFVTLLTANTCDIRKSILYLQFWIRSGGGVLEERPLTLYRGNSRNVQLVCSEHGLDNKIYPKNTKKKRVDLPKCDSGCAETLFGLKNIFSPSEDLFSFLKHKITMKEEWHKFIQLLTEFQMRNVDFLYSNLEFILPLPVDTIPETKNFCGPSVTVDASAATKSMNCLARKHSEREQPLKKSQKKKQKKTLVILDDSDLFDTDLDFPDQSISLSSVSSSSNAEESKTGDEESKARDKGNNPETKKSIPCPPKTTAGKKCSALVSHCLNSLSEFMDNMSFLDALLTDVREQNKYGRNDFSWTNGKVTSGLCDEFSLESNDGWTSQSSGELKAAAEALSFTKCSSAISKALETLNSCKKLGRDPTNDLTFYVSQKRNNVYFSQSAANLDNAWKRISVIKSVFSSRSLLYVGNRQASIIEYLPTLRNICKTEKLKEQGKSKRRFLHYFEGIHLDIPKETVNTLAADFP
Summary of the method: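 Luciferase read-out, ONE-Glo, 30 min at room temperature, follows 16 h co-exposure at 37 C of compound and the DNA-damaging agent 5-fluorouridine. Cells: HEK293T with ELG1-luciferase fusion, 2,000 per well, DMSO as vehicle.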

[9] = Nrf2 qHTS screen for inhibitors: Validation (AID 493153; active = well fitted inhibition curve with a large enough effect in the main read-out, with a control signal flat, not every such curve was filed as active); settings: Potency: luciferase luminescence; viability change: measured here: cytotoxicity max response
Summary of the method: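 Concentration-response on A549 ARE_Fluc reporter cells exposed 18-24 h at 37 C, 5% CO2. Cytotoxicity read first by CellTiter-Fluor fluorescence (Ex 405/Em 525), then Nrf2 inhibition by BugLite luminescence after 15 min.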

[10] = qHTS for Inhibitors of Cell Surface uPA Generation: Validation Assay (AID 493164);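 note: RAW 264.7 macrophage cells exposed to compound for 18 h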
Summary of the method: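 ATP-Lite luminescence read-out: ATP remains high when uPA activity-dependent LF translocation into the cytoplasm is blocked. RAW 264.7 cells, 18 h compound exposure at 37 C; 7-point titration, 2.45 nM to 38.3 uM final.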

[11] = molecular target: Galactokinase (Homo sapiens) (UniProt P51570); experiment: qHTS Validation Assay for Inhibitors of Human Galactokinase (GALK) (AID 493189)
Galactokinase (Homo sapiens), sequence (P51570 whole entry, looked up): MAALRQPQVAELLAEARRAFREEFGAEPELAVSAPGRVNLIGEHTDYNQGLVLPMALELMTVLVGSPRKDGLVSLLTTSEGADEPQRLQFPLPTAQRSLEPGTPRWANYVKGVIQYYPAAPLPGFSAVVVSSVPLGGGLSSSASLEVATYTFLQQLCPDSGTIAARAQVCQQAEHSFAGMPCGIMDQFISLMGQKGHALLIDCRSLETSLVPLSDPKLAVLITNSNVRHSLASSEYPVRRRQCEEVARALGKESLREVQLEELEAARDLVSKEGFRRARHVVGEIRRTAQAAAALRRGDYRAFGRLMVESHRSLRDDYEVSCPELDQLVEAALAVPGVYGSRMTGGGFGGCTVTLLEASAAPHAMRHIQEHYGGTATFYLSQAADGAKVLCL
Summary of the method: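 5 nM GALK / 100 uM galactose / 35 uM ATP, 20 mM HEPES pH8.0, 5 mM MgCl2, 60 mM NaCl, 1 mM DTT, 0.01% BSA (final). RT 1 h; Kinase-Glo Plus luminescence.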

[12] = Validation screen for small molecules that induce DNA re-replication in SW480 colon adenocarcinoma cells (AID 504364)
Summary of the method: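 Image-based DNA content read-out: Hoechst stain 40 min, total nuclear fluorescence intensity (ex 405 nm, em 500-530 nm) after 48 h compound exposure of 250 SW480 cells/well at 37 C, 5% CO2, versus DMSO vehicle.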

[13] = molecular target: Peptidyl-prolyl cis-trans isomerase NIMA-interacting 1 (Homo sapiens) (UniProt Q13526); experiment: qHTS Validation Assay to Find Inhibitors of Pin1 (AID 504536; active = well fitted inhibition curve with a large enough effect in the polarisation, with a control signal flat, not every such curve was filed as active; the % refers to the polarisation)
Peptidyl-prolyl cis-trans isomerase NIMA-interacting 1 (Homo sapiens), sequence (Q13526 whole entry, looked up): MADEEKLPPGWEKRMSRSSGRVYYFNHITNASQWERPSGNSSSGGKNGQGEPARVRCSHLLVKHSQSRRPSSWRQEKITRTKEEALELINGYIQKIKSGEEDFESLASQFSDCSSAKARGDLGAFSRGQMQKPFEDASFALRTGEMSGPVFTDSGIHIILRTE
Summary of the method: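 Fluorescence polarization competition: compounds (titration) displace HiFluor-488-labeled Pin1-1b peptide from Pin1 (0.3 uM final) in pH 7.5 HEPES buffer with DTT, 10 min at room temperature; %Activity normalized to no-enzyme wells, curves fitted.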

[14] = molecular target: Phosphoglycerate kinase, glycosomal (Trypanosoma brucei brucei) (UniProt P07378); experiment: qHTS Validation Assay to Find Inhibitors of Phosphoglycerate Kinase (AID 504547)
Phosphoglycerate kinase, glycosomal (Trypanosoma brucei brucei), sequence (P07378 whole entry, looked up): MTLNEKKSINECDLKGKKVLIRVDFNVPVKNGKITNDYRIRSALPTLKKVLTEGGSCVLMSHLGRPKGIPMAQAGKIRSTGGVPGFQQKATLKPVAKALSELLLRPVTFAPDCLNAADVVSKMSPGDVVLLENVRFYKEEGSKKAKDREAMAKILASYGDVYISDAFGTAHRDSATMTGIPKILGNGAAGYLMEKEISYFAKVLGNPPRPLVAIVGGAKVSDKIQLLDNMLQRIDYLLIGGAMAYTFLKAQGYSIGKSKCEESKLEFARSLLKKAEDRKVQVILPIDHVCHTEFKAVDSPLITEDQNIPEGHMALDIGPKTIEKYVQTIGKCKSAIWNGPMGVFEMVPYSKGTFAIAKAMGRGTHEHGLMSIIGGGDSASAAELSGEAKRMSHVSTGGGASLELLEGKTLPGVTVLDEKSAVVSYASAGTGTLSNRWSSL
Summary of the method: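 In TEA buffer (100mM, pH 7.6) containing 5mM MgCl2 and 0.01% Tween-20, the GAPDH-coupled PGK reaction proceeded for 60 minutes at room temperature before a single luminescence reading using Kinase-Glo Plus.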

[15] = molecular target: Transient receptor potential cation channel subfamily V member 1 (Homo sapiens) (UniProt Q8NER1); experiment: HTS Assay for Compounds that Act as Enhancers of the Vanilloid Receptor 1 (AID 488979)
Summary of the method: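 TRPV1-expressing cells loaded with Fluo-8 calcium dye; compounds added and calcium influx read kinetically for 3 min (agonist phase), then capsaicin at EC20 added and read 2 min more for enhancement. Fluorescence ex 480/em 520 nm.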

[16] = molecular target: ATP-dependent 6-phosphofructokinase (Trypanosoma brucei brucei) (UniProt O15648); experiment: qHTS Assay to Find Inhibitors of T. brucei phosphofructokinase: hit validation (AID 492961);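 note: luminescence reports ADP formed as PFK phosphorylates fructose-6-phosphate with ATP; series mostly up to about 51 µM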
ATP-dependent 6-phosphofructokinase (Trypanosoma brucei brucei), sequence (O15648 whole entry, looked up): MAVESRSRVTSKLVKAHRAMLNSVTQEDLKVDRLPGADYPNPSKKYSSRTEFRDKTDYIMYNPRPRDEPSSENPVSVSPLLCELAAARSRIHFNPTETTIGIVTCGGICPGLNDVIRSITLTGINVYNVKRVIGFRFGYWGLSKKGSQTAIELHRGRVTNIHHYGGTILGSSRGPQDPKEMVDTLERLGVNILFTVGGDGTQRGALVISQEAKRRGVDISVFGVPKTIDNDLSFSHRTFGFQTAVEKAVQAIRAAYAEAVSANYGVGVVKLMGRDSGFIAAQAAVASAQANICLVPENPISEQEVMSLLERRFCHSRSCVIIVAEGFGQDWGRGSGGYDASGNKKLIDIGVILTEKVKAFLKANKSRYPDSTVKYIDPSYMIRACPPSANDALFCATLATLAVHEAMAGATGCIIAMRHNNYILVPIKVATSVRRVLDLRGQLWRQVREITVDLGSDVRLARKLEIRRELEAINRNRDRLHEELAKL
Summary of the method: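 PFK 1.25 nM, F6P 0.5 mM, ATP 0.1 mM, MgCl2 5 mM, 0.1 M TEA pH 8.0, Tween20 0.01%, BSA 0.1%; 45 min RT. ADP-Glo two-step detection, luminescence. qHTS titration; curve fitting with curve-class categorization.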

[17] = Validation screen for small molecules that induce genotoxicity in human embryonic kidney (HEK293T) cells expressing luciferase-tagged ELG1 (AID 493106)
Summary of the method: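 ELG1-luciferase reporter readout (ONE-Glo, 30 min, room temperature) after 16 hr compound treatment at 37 °C of HEK293T cells at 2,000 per well. Rising luminescence flags genotoxic stress.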

[18] = molecular target: Thyrotropin-releasing hormone receptor (Homo sapiens) (UniProt P34981); experiment: qHTS for Small Molecule Agonists and Allosteric Enhancers of Human TRH Receptor: Validation Screen for Agonists (AID 493127;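 active = calcium activation more than 3 SD above the typical response in the agonist read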;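 note: intracellular calcium rise by fluo-8 fluorescence before TRH EC20 addition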); settings: TRH receptor agonist cell assay; at 2 µM; stronger effect = higher value
Thyrotropin-releasing hormone receptor (Homo sapiens), sequence (P34981 whole entry, looked up): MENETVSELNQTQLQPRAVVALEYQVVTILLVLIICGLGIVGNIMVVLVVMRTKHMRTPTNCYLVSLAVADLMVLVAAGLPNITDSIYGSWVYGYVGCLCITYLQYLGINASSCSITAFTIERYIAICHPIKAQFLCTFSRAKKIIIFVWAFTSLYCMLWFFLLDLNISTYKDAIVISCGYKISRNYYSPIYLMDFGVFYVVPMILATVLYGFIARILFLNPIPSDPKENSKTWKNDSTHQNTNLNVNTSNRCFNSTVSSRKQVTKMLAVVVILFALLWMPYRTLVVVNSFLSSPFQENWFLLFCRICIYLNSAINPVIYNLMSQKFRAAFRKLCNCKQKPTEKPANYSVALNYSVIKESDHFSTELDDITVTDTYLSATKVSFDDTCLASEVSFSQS
Summary of the method: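 Compound-evoked intracellular calcium release in fluo-8-loaded TRHR cells, read kinetically on FDSS (Ex 480/Em 530, 1 s/cycle) after 23 nL pintool transfer. Agonist phase preceded 10 nM TRH EC20 addition.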

[19] = molecular target: D(1A) dopamine receptor (Homo sapiens) (UniProt P21728); experiment: HTS Assay for Allosteric Agonists of the Human D1 Dopamine Receptor: Primary Screen for Potentiators (AID 488982)
Summary of the method: as §1

[20] = molecular target: Flap endonuclease 1 (Homo sapiens) (UniProt P39748); experiment: qHTS Validation Assay for the Inhibitors of Human Flap endonuclease 1 (FEN1) (AID 488816)
Summary of the method: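 Steps: add FEN1 (10 nM reagent) or buffer only; pin compounds; hold 15 min at room temperature; start with substrate, 50 nM final; read at 0 and 15 min; correct, normalize and fit a four-parameter Hill curve.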

## NCCCNCCSP(=O)(O)O
[1]
  Potency: inactive
[2]
  Potency: inactive
[3]
  Potency: inactive
[4]
  outcome: inactive
[5]
  outcome: inactive
[6]
  Potency: inactive
[7]
  Potency: inactive
[8]
  Potency: inactive
[9]
  Potency: inactive
  viability change: 4.69%
[10]
  outcome: inactive
[11]
  outcome: inactive
[12]
  outcome: inactive
[13]
  outcome: inactive
[14]
  outcome: inactive

## Cc1nnc(SCC2=C(C(=O)O)N3C(=O)[C@@H](NC(=O)Cn4cnnn4)[C@H]3SC2)s1
[4]
  outcome: inactive
[15]
  outcome: inactive
[5]
  outcome: inactive
[6]
  Potency: inactive
[7]
  Potency: inactive
[16]
  outcome: inactive
[17]
  Potency: inactive
[8]
  Potency: inactive
[18]
  activation: 1.12% (inactive)
[9]
  Potency: inactive
  viability change: -1.79%
[10]
  outcome: inactive
[11]
  outcome: inactive
[13]
  outcome: inactive
[14]
  outcome: inactive

## CCNC(=O)N1CCN(CCCC(c2ccc(F)cc2)c2ccc(F)cc2)CC1
[1]
  Potency: inactive
[2]
  Potency: inactive
[4]
  outcome: inactive
[5]
  outcome: inactive
[6]
  Potency: 15.8 µM (active)
[19]
  Potency: inactive
[17]
  Potency: inactive
[8]
  Potency: inactive
[9]
  Potency: inactive
  viability change: -3.28%
[10]
  outcome: inactive
[11]
  outcome: inactive
[12]
  outcome: inactive
[13]
  outcome: inactive
[14]
  outcome: inactive

## CC(N=C(NC#N)Nc1ccncc1)C(C)(C)C (centres undefined)
[1]
  Potency: inactive
[2]
  Potency: inactive
[3]
  Potency: inactive
[4]
  outcome: inactive
[15]
  outcome: inactive
[5]
  outcome: inactive
[6]
  Potency: inactive
[19]
  Potency: inactive
[7]
  Potency: inactive
[8]
  Potency: inactive
[18]
  activation: 0.125% (inactive)
[9]
  Potency: inactive
  viability change: -0.502%
[10]
  outcome: inactive
[12]
  outcome: inactive
[13]
  outcome: inactive

## CC(=O)OCC1=C(C(=O)O)N2C(=O)[C@@H](NC(=O)Cc3cccs3)[C@H]2SC1
[2]
  Potency: inactive
[3]
  Potency: inactive
[15]
  outcome: inactive
[5]
  outcome: inactive
[6]
  Potency: inactive
[19]
  Potency: inactive
[7]
  Potency: inactive
[16]
  outcome: inactive
[17]
  Potency: inactive
[8]
  Potency: inactive
[18]
  activation: 0.938% (inactive)
[9]
  Potency: inactive
  viability change: 0.396%
[10]
  outcome: inactive
[11]
  outcome: inactive
[12]
  outcome: inactive
[14]
  outcome: inactive

## C[C@H](CS)C(=O)N1CCC[C@H]1C(=O)O
[2]
  Potency: inactive
[4]
  outcome: inactive
[5]
  outcome: inactive
[6]
  Potency: inactive
[19]
  Potency: inactive
[7]
  Potency: inactive
[16]
  outcome: inactive
[17]
  Potency: inactive
[8]
  Potency: inactive
[9]
  Potency: inactive
  viability change: 0.828%
[10]
  outcome: inactive
[12]
  outcome: inactive
[13]
  outcome: inactive
[14]
  outcome: inactive

## O=C(CCCN1CCC(O)(c2cccc(C(F)(F)F)c2)CC1)c1ccc(F)cc1
[1]
  Potency: inactive
[2]
  Potency: inactive
[3]
  Potency: inactive
[15]
  outcome: inactive
[5]
  outcome: inactive
[19]
  Potency: inactive
[18]
  activation: 3.56% (inactive)
[9]
  Potency: inactive
  viability change: -9.85%
[10]
  outcome: inactive
[12]
  outcome: inactive
[13]
  outcome: inactive

## CC1=C(C)C(=O)C(CCCCC#CCCCC#CCO)=C(C)C1=O
[20]
  Potency: inactive
[2]
  Potency: 31.6 µM (active)
[3]
  Potency: 31.6 µM (active)
[4]
  outcome: inactive
[15]
  outcome: inactive
[5]
  outcome: inactive
[6]
  Potency: inactive
[7]
  Potency: inactive
[16]
  outcome: inactive
[17]
  Potency: inactive
[18]
  activation: -4.88% (inactive)
[9]
  Potency: inactive
  viability change: 5.77%
[10]
  outcome: inactive
[11]
  outcome: inactive
[12]
  outcome: inactive
[13]
  outcome: inactive
[14]
  outcome: inactive

## Cc1ccc(/C(=C\CN2CCCC2)c2ccccn2)cc1
[1]
  Potency: inactive
[3]
  Potency: inactive
[5]
  outcome: inactive
[6]
  Potency: inactive
[19]
  Potency: inactive
[7]
  Potency: inactive
[16]
  outcome: inactive
[8]
  Potency: inactive
[9]
  Potency: inactive
  viability change: 2.7%
[10]
  outcome: inactive
[12]
  outcome: inactive
[13]
  outcome: inactive
[14]
  outcome: inactive

## Cc1scc2c1N(C(=O)CN1CCN(C)CC1)c1ccccc1NC2=O
[2]
  Potency: inactive
[15]
  outcome: inactive
[5]
  outcome: inactive
[6]
  Potency: inactive
[7]
  Potency: inactive
[17]
  Potency: inactive
[8]
  Potency: inactive
[9]
  Potency: inactive
  viability change: 3.95%
[10]
  outcome: inactive
[11]
  outcome: inactive
[13]
  outcome: inactive
[14]
  outcome: inactive

## Brc1c(NC2=NCCN2)ccc2nccnc12
[2]
  Potency: inactive
[5]
  outcome: inactive
[6]
  Potency: inactive
[19]
  Potency: inactive
[7]
  Potency: inactive
[17]
  Potency: inactive
[8]
  Potency: inactive
[9]
  Potency: inactive
  viability change: -1.27%
[10]
  outcome: inactive
[11]
  outcome: inactive
[12]
  outcome: inactive
[13]
  outcome: inactive
[14]
  outcome: inactive
